Records with an inconclusive call do not appear. A structure can be active in one record and inactive in another. The source made the active and inactive calls. The call rests on the fitted dose curve; in most records, active means well fitted curve in the direction sought with a large enough effect; inconclusive means small, poorly fitted or top-dose-only effect, or another doubt; inactive means no such curve, though single readings can be large; an effect the other way counts as inactive or inconclusive.
Experiments:
[1] = molecular target: Flap endonuclease 1 (Homo sapiens) (UniProt P39748); experiment: qHTS Validation Assay for the Inhibitors of Human Flap endonuclease 1 (FEN1) (AID 488816); further: potency means the concentration at half of the fitted maximal effect
Sequence of Flap endonuclease 1 (Homo sapiens) (P39748 whole entry, looked up): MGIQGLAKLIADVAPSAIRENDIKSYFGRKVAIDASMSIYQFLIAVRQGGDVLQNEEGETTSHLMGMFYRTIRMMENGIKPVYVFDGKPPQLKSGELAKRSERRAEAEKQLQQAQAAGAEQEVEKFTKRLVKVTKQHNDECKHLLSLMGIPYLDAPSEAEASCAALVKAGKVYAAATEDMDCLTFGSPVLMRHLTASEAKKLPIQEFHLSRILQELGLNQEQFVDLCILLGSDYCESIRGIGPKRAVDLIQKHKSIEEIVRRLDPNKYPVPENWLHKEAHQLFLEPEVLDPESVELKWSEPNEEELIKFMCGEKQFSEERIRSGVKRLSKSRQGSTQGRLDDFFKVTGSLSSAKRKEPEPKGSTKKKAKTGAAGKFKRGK
Outline: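 Human FEN1 (10 nM) preincubated 15 min at room temperature with compounds, then flap DNA substrate added at 50 nM final. Fluorescence read at 0 and 15 min; concentration-response fitted with four-parameter Hill equation.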

[2] = molecular target: M-phase phosphoprotein 8 (Homo sapiens) (UniProt Q99549); experiment: qHTS Validation Assay for Inhibitors for MPP8 Chromodomain Interactions with Methylated Histone Tails (AID 488949); further: nearly all actives have a fitted effect of over 55% in size; further: potency means the concentration at half of the fitted maximal effect
Sequence of M-phase phosphoprotein 8 (Homo sapiens) (Q99549 whole entry, looked up): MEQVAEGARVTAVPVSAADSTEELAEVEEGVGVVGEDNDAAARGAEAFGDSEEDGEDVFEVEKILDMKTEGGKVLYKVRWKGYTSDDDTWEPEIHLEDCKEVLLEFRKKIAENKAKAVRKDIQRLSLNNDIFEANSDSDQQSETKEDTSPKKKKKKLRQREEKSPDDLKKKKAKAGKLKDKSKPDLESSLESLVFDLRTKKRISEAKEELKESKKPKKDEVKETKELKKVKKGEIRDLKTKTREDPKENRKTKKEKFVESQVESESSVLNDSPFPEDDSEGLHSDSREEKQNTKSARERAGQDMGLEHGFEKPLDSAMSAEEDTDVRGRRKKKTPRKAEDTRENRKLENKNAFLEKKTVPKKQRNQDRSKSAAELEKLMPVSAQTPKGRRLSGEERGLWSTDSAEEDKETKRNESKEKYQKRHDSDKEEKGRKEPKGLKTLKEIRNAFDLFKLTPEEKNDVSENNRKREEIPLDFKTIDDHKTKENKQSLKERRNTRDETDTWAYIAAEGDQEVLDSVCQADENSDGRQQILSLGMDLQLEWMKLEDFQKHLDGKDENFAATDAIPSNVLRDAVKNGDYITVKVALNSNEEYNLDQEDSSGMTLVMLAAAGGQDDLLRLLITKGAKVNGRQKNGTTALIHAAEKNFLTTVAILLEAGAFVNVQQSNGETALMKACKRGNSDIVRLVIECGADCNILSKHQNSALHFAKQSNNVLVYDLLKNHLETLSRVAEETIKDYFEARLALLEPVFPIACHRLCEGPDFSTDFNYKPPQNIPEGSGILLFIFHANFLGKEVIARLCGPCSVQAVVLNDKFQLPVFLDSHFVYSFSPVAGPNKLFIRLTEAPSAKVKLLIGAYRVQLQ
Outline: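 AlphaScreen read-out: streptavidin donor and nickel chelate acceptor beads (final 10 ug/mL), 30 min in the dark at RT. Complex of 50 nM MPP8 and 50 nM b-H3(1-18)K9me3 peptide had been exposed to compounds for 30 min beforehand.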

[3] = molecular target: Chromobox protein homolog 1 (Homo sapiens) (UniProt P83916); experiment: qHTS Validation Assay for Inhibitors of HP1-beta Chromodomain Interactions with Methylated Histone Tails (AID 488953); further: nearly all actives have a fitted effect of over 50% in size; further: potency means the concentration at half of the fitted maximal effect
Sequence of Chromobox protein homolog 1 (Homo sapiens) (P83916 whole entry, looked up): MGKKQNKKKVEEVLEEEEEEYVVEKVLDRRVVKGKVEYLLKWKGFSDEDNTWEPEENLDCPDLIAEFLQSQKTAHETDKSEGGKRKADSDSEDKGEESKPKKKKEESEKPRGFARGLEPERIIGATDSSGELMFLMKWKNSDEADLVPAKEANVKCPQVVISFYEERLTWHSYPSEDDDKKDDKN
Outline: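 50 nM HP1-beta + 50 nM biotin-H3(1-18)K9me3, PBS pH 7.4, 0.01% Tween-20, 30 min RT; compound added, 30 min RT; AlphaScreen beads 10 ug/mL final, 30 min dark; luminescence read.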

[4] = molecular target: Methanococcus maripaludis chaperonin (MmCpn) (UniProt Q6LX38); experiment: High-Throughput Screening for Modulators of Cytosolic Chaperonin Activity: MmCpn Primary Screen (AID 488978);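 further: 50 nM MmCpn enzyme hydrolysing 30 µM ATP at 37 °C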
Sequence of Methanococcus maripaludis chaperonin (MmCpn) (Q6LX38 1-543): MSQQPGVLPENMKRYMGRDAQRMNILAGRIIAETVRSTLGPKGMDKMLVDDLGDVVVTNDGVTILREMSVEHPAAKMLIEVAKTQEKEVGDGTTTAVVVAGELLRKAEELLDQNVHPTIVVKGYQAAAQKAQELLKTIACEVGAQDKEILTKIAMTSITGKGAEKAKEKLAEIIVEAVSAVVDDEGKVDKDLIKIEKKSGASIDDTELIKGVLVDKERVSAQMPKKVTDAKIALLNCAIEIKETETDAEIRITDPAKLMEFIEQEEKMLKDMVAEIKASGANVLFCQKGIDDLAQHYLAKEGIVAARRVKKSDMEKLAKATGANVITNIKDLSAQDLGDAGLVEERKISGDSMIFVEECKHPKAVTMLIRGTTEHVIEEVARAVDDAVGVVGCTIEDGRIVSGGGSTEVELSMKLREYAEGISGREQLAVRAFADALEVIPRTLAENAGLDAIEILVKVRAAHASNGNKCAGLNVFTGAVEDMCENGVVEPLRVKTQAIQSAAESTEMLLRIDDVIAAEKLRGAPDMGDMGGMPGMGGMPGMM
Outline: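 ADP formation read by HTRF Transcreener, 665/590 nm emission after 320 nm excitation. Enzyme: archaeal chaperonin at 50 nM final; substrate ATP 30 uM final; 10 min, 37C, after 5 min compound preincubation at RT.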

[5] = molecular target: D(1A) dopamine receptor (Homo sapiens) (UniProt P21728); experiment: HTS Assay for Allosteric Agonists of the Human D1 Dopamine Receptor: Primary Screen for Agonists (AID 488981); further: potency means the concentration at half of the fitted maximal effect
Sequence of D(1A) dopamine receptor (Homo sapiens) (P21728 whole entry, looked up): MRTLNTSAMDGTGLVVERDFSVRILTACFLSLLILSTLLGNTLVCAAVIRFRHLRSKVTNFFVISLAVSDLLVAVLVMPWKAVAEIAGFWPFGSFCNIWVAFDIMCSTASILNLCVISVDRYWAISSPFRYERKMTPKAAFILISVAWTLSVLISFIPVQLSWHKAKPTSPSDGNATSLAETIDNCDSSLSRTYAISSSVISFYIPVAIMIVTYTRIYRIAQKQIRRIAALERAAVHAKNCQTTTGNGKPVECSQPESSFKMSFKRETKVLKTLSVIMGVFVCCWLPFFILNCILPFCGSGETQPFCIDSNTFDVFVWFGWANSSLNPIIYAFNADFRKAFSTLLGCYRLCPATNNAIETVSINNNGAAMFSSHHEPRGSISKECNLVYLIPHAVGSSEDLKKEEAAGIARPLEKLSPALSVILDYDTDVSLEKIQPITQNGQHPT
Outline: (§1)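 Tetracycline-induced HEK293 Trex D1 cells with forced coupling to calcium, loaded with no-wash calcium dye; kinetic fluorescence read 180 s after compound addition for agonism, then a further 180 s after an EC20 dopamine challenge for potentiation.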

[6] = molecular target: D(1A) dopamine receptor (Homo sapiens) (UniProt P21728); experiment: HTS Assay for Allosteric Agonists of the Human D1 Dopamine Receptor: Primary Screen for Potentiators (AID 488982)
Outline: as §1

[7] = molecular target: D(1A) dopamine receptor (Homo sapiens) (UniProt P21728); experiment: HTS Assay for Allosteric Agonists of the Human D1 Dopamine Receptor: Primary Screen for Antagonists (AID 488983);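 further: calcium flux response to an EC80 dopamine challenge measured with no-wash dye; nearly all actives have a fitted effect of over 65% in size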; further: potency means the concentration at half of the fitted maximal effect
Outline: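 Cells are induced with tetracycline and incubated overnight at 30 C, then loaded with calcium dye for 30 to 90 minutes at room temperature. Compound addition is followed by a 180 s read, then an EC80 dopamine addition and another 180 s read.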

[8] = molecular target: Transient receptor potential cation channel subfamily V member 1 (Homo sapiens) (UniProt Q8NER1); experiment: HTS Assay for Compounds that Act as Enhancers of the Vanilloid Receptor 1 (AID 488979)
Sequence of Transient receptor potential cation channel subfamily V member 1 (Homo sapiens) (Q8NER1 whole entry, looked up): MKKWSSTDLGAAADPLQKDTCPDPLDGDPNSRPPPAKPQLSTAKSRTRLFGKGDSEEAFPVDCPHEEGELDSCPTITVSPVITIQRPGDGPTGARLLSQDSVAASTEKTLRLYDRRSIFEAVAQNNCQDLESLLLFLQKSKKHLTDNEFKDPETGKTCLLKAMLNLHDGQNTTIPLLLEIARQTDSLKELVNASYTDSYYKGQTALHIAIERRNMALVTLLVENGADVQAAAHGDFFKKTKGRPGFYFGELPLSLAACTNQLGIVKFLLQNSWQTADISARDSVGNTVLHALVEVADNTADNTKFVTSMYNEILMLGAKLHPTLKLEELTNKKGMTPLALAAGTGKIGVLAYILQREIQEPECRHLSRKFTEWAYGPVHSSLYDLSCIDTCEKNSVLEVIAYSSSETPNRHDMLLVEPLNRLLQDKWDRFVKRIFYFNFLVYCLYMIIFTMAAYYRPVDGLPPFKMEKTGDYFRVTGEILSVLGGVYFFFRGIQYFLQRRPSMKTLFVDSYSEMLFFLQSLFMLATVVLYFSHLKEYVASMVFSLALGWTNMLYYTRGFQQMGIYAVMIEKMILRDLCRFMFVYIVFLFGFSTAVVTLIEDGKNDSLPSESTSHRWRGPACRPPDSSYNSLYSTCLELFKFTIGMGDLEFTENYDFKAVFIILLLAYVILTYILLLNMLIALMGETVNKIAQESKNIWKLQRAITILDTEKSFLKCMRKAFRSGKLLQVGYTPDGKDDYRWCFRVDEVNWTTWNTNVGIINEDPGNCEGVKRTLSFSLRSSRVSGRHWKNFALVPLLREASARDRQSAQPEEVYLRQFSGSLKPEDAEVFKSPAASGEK
Outline: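 TRPV1 cells loaded with Fluo-8 calcium dye; compound added and Ca2+ signal (ex 480/em 520 nm) followed 3 min, then capsaicin at EC20 added and read 2 more min to detect enhancement.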

[9] = molecular target: Thyrotropin receptor (Homo sapiens) (UniProt P16473); experiment: qHTS Assay for Antagonists of the Thyroid Stimulating Hormone Receptor (AID 488980); further: series mostly up to about 58 µM
Sequence of Thyrotropin receptor (Homo sapiens) (P16473 whole entry, looked up): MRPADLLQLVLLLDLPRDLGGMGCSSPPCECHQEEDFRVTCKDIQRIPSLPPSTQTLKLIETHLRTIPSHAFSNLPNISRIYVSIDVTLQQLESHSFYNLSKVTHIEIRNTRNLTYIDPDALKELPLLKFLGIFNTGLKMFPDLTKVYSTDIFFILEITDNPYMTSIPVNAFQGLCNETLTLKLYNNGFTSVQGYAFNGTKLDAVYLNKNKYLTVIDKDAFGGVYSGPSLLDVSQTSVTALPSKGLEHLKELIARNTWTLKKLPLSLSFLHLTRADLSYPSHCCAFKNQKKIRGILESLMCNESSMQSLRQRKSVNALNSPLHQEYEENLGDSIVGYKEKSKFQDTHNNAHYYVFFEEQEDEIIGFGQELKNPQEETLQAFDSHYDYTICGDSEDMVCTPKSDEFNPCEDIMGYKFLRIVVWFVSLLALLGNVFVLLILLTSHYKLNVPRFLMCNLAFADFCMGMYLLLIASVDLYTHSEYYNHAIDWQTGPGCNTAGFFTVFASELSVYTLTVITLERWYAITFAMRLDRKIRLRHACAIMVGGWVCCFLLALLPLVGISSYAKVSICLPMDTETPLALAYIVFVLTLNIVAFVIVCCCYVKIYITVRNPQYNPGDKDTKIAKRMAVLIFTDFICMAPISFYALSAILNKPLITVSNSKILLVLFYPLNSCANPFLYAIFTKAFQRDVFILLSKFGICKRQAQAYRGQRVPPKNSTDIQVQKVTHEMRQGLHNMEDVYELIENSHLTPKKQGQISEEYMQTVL
Outline: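 TSHR-HEK293 cells; 70 uM RO 20-1724 PDE inhibitor; compound + EC80 TSH (4 nM final); anti-cAMP cryptate antibody/cAMP-d2 in lysis buffer, 30 min RT; HTRF 665/620 nm read.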

Measured: Potency

CNc1ncnc2c1ncn2[C@@H]1O[C@H](CO)[C@@H](O)[C@H]1O
inactive: [1] | [2] | [3] | [4] | [5] | [6] | [7]

N=c1ccn2c(n1)O[C@H]1[C@H](O)[C@@H](CO)O[C@H]12
inactive: [1] | [2] | [3] | [4] | [5] | [6] | [7]

Fc1ccc(C(OCCCc2cnc[nH]2)c2ccc(F)cc2)cc1
active: [2] 50.1 µM | [3] 39.8 µM
inactive: [1] | [4] | [8] | [9] | [5] | [6] | [7]

O=[N+]([O-])c1ccc(CSc2ncnc3c2ncn3[C@@H]2O[C@H](CO)[C@@H](O)[C@H]2O)cc1
inactive: [1] | [2] | [3] | [4] | [5] | [6] | [7]

CC(=O)N[C@H](C(=O)O)C(C)(C)SN=O
inactive: [1] | [2] | [3] | [4] | [8] | [9] | [5] | [6] | [7]

NCCCS(=O)(=O)O
inactive: [1] | [2] | [3] | [4] | [8] | [9] | [5] | [6] | [7]

CCc1c(C(=O)NCCc2ccc(N3CCCCC3)cc2)[nH]c2ccc(Cl)cc12
active: [3] 20 µM
inactive: [1] | [2] | [4] | [5] | [6] | [7]

O=c1[nH]c2cc(Cl)c(Cl)cc2[nH]c1=O
inactive: [1] | [2] | [3] | [4] | [8] | [9] | [5] | [6] | [7]

CN(C)C(N)=NCCC[C@H](N)C(=O)O
inactive: [1] | [2] | [3] | [4] | [8] | [9] | [5] | [6] | [7]

CCCCCCCCc1ccc(-c2ccc(C(=O)O)cc2)cc1
inactive: [1] | [2] | [3] | [4] | [5] | [6] | [7]

COC1=C(OC)C(=O)c2ccccc2C1=O
inactive: [1] | [2] | [3] | [4] | [8] | [9] | [5] | [6] | [7]

Nc1nc(Nc2ccccc2)nc2c1ncn2[C@@H]1O[C@H](CO)[C@@H](O)[C@H]1O
inactive: [1] | [2] | [3] | [4] | [5] | [6] | [7]

O=C(O)[C@@H]1C[C@@H](C(=O)O)N1
inactive: [1] | [2] | [3] | [4] | [8] | [5] | [6] | [7]

Cn1cc(C2=C(c3ccc(Cl)cc3Cl)C(=O)NC2=O)c2ccccc21
active: [5] 14.1 µM
inactive: [1] | [2] | [3] | [4] | [9]

CCCCC#Cc1nc(NC)c2ncn([C@@H]3O[C@H](CO)[C@@H](O)[C@H]3O)c2n1
inactive: [1] | [2] | [3] | [4] | [5] | [6]

Cc1cc(NC2CCCCC2)nc(-n2nc(C)cc2C)n1
inactive: [1] | [2] | [3] | [4] | [5] | [6] | [7]

CCCC1(C)C(C#N)(C#N)C1(C#N)C#N
inactive: [1] | [2] | [3] | [4] | [5] | [6] | [7]

NC(CCCP(=O)(O)O)C(=O)O (stereo not given)
inactive: [1] | [2] | [3] | [4] | [8] | [9] | [5] | [7]

C[N+](C)(C)CCOP(=O)(O)OP(=O)([O-])OC[C@H]1O[C@@H](n2ccc(N)nc2=O)[C@H](O)[C@@H]1O
inactive: [1] | [2] | [3] | [4] | [5] | [6] | [7]

NC(=O)C1=CN(C2OC(COP(=O)(O)OP(=O)(O)OC[C@H]3O[C@@H](n4cnc5c(N)ncnc54)[C@H](OP(=O)(O)O)[C@@H]3O)C(O)C2O)C=CC1 (stereo not given in full)
inactive: [1] | [2] | [4] | [5] | [6] | [7]
active: [3] 0.0053 µM

O=C1O/C(=C/Br)CCC1c1cccc2ccccc12 (stereo not given)
inactive: [1] | [2] | [3] | [4] | [8] | [9] | [5] | [6] | [7]

O=C1NC(=O)/C(=C/c2ccc3nccnc3c2)S1
inactive: [1] | [2] | [3] | [4] | [5] | [6] | [7]

NCCCCCCCCCCN
inactive: [1] | [2] | [3] | [4] | [8] | [9] | [5] | [6] | [7]

Nc1nc(Cl)nc2c1ncn2[C@@H]1O[C@H](CO)[C@@H](O)[C@H]1O
inactive: [1] | [2] | [3] | [4] | [5] | [6] | [7]

Nc1ncnc2c1ncn2[C@@H]1O[C@H](COP(=O)(O)OP(=O)(O)OP(=O)(O)OP(=O)(O)OC[C@@H]2O[C@H](n3cnc4c(N)ncnc43)[C@@H](O)[C@H]2O)[C@@H](O)[C@H]1O
active: [5] 0.562 µM
inactive: [1] | [2] | [3] | [4]

CC(=O)/C=C1\C(=O)N(C)c2ccccc21
inactive: [1] | [2] | [4] | [5] | [6]
active: [3] 0.0532 µM | [7] 10 µM

CSc1nc(N)c2ncn([C@@H]3O[C@H](COP(=O)(O)OP(=O)(O)OP(=O)(O)O)[C@@H](O)[C@H]3O)c2n1
active: [5] 1.58 µM
inactive: [1] | [2] | [3] | [4]

OCC1O[C@H]([S-])[C@H](O)[C@@H](O)[C@@H]1O.[Au+] (stereo not given in full)
inactive: [4] | [5] | [6] | [7]
active: [1] 1.5 µM | [2] 1.5 µM | [3] 2 µM

O=Nc1ccc2oc(=O)ccc2c1
inactive: [1] | [4] | [8] | [9] | [5] | [7]
active: [2] 39.8 µM | [3] 39.8 µM

CCOC(=O)C1=C(C)NC(C)=C(C(=O)OCC)C1c1c(F)c(F)c(F)c(F)c1F
inactive: [1] | [2] | [3] | [4] | [5] | [6]

Nc1ncnc2c1c(I)cn2[C@@H]1C[C@H](N)[C@@H](O)[C@H]1O
inactive: [1] | [2] | [3] | [4] | [5] | [6] | [7]

CCCCC/C=C\CC(O)/C=C/c1cccc(CC(O)CCCCO)n1 (stereo not given)
active: [3] 0.0075 µM
inactive: [1] | [2] | [4] | [8] | [9] | [5] | [6] | [7]

CN1C2CCC1CC(OC(=O)C(O)c1ccccc1)C2 (stereo not given)
inactive: [1] | [2] | [3] | [4] | [8] | [9] | [5] | [6] | [7]

CN1CC(=O)N/C1=N/C(=O)Nc1cccc(Cl)c1
inactive: [1] | [2] | [3] | [4] | [5] | [6] | [7]

NC(N)=NC(=O)c1nc(Cl)c(N2CCCCCC2)nc1N
44.7 µM (active) and inactive: [2]
inactive: [1] | [4] | [9] | [5] | [6]

From PubChem BioAssay (NCATS)
